G9a inh: inhibitors of human histone lysine methyltransferase G9a; Q96KQ7; G9a H3K9 monomethylation, AlphaScreen, 2 h; Potency, µM (series often up to 102 µM), inactives show at the highest dose activity, negative = inhibition, usual class: inhibitors; actives 8.8% (n = 350,000); AID 504332; note: % is set by controls: 0 for no effect and ±100 for the full control effect; nearly all actives have a fitted effect of over 75% in size
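Methyltransferase reactions run at room temperature for 2 h (20 nM enzyme, 500 nM biotin-H3K9 peptide, 20 uM SAM) after a 15 min compound preincubation; product detected by AlphaScreen beads and anti-H3K9me1 antibody.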
GLS inhibitor: glutaminase GLS (human) inhibition. GLS enzymatic activity, qHTS titration. actives 0.21% (n = 410,000). Potency, µM (doses to about 45.5 µM), inactives show at the highest dose activity change, negative = inhibition, hits mostly inhibitors; note: % is set by controls: 0 for no effect and ±100 for the full control effect
Target sequence (O94925 whole entry, looked up): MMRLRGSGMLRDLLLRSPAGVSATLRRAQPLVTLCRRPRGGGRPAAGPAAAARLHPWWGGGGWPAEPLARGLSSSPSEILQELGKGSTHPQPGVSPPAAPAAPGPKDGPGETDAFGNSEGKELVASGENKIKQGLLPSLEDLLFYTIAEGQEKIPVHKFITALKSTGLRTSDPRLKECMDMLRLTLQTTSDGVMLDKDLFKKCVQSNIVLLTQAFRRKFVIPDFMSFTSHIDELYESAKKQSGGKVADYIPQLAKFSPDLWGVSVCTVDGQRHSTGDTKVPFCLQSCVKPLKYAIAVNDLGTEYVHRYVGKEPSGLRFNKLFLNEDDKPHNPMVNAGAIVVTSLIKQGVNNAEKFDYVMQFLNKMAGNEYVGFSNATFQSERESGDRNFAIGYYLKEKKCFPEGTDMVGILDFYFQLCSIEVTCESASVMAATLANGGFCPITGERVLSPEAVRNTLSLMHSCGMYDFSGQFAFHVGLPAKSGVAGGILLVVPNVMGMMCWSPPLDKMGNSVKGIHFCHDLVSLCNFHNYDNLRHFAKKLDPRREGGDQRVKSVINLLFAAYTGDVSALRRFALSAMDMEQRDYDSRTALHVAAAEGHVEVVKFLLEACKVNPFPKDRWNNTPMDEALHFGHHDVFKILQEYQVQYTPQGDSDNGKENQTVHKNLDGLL
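Human kidney-isoform GLS in 45 mM KH2PO4 pH 8.2, 0.02% Tween-20, with compound, started with 1mM L-Glutamine (added stock). Glutamate oxidase/HRP/Amplex red coupled fluorescence read at start and after 30 min at RT.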
BAZ2B block: blocks human BAZ2B; AlphaScreen BAZ2B-H3K14Ac peptide displacement; Potency, µM (titrated, usually from 114 µM), inactives show at the top dose activity change, negative = inhibition, most hits filed as inhibitors; actives 4.4% (n = 360,000); AID 504333; note: % is set by controls: 0 for no effect and ±100 for the full control effect; nearly all actives have a fitted effect of over 60% in size
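BAZ2B (50 nM) with biotin-H3(5-23)K14Ac peptide (50 nM) in PBS pH 7.4, 0.01% Tween-20, preformed 30 min, then compound 30 min at room temperature; top concentration 110uM. AlphaScreen streptavidin donor/nickel chelate acceptor beads (10 ug/mL final), 20 min dark, signal read.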
JMJD2A Tudor inh: JMJD2A Tudor domain (human) inhibition; O75164; AlphaScreen JMJD2A-Tudor / H3K4me3 peptide binding; Potency, µM (top dose mostly 114 µM), for the others: at the top dose activity change, negative = inhibition, usual class: inhibitors; actives 4.4% (n = 390,000); note: % is set by controls: 0 for no effect and ±100 for the full control effect; nearly all actives have a fitted effect of over 50% in size
L3MBTL1 inh: inhibitors of human L3MBTL1; Q9Y468; AlphaScreen L3MBTL1–H3K9me1 peptide binding; Potency, µM (series often up to 57.1 µM), for the others: at the top dose activity, negative = inhibition, actives largely listed as inhibitors; actives 0.66% (n = 230,000); note: % is set by controls: 0 for no effect and ±100 for the full control effect; nearly all actives have a fitted effect of over 60% in size
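L3MBTL1 50 nM + b-AHA-H3(1-15)K9me1 75 nM, 30 min RT; compound added, 30 min RT; streptavidin donor/Ni-chelate acceptor beads 10 ug/mL each final, 30 min RT dark; AlphaScreen read.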
HP1b chromo inh: blocks HP1-beta chromodomain binding to methylated histone tails; AlphaScreen HP1-beta / biotin-H3K9me3 peptide binding; actives 0.56% (n = 390,000); Potency, µM (top dose mostly 114 µM), for inactives: at the top dose activity change, negative = inhibition, hits mostly inhibitors; P83916; note: nearly all actives have a fitted effect of over 70% in size
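AlphaScreen: HP1-beta (50 nM) preformed 30 min with biotin-H3(1-18)K9me3 peptide (50 nM) in PBS pH 7.4, 0.01% Tween-20. Compound added for 30 min at RT, then streptavidin donor/nickel chelate acceptor beads (10 ug/mL) for 30 min.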
Active calls of the source: *; ? = inconclusive; nt = not tested or not shown; [ ] = dose if it differs, or a comment. Shown are actives, neighbours in structure and some others; about 10% of the full set was active somewhere. Calls come from the whole dose curve; as a rule, active = well fitted curve in the direction sought with a large enough effect; inconclusive = small, poorly fitted or top-dose-only effect, or another doubt; inactive = no such curve, though single readings can be large; an effect the other way counts as inactive or inconclusive. Potency is the fitted concentration of half-maximal effect.

SMILES	G9a inh	GLS inhibitor	BAZ2B block	JMJD2A Tudor inh	L3MBTL1 inh	HP1b chromo inh
Cc1ccc(C(=O)NC(=S)Nc2cccc3nsnc23)cc1	6.3µM*	-1%	-34%	-4%	-3%	15%
CCOc1ccc(C2c3c(oc4ccc(C)cc4c3=O)C(=O)N2CCCN2CCOCC2)cc1 (stereo not given)	5%[59 µM]	0%	0%	-7%	nt	24%
COc1ccc(CCNC(=O)Cn2nc(C)c3c(C)n(-c4ccccc4)nc3c2=O)c(OC)c1	-7%	1%	-5%	-17%	nt	25%
Cc1ccccc1NC(=O)CCn1nc(-c2ccccc2)c2ccccc2c1=O	-3%[59 µM]	-10%	2%	-7%	nt	-9%
Cc1ccc(-n2c(N)c(C(=O)Nc3ccccc3F)sc2=S)cc1C	22µM*	-16%	?	?	nt	?
COc1cccc(CCN2CCC(CNS(=O)(=O)c3cc(-c4cc(C)no4)ccc3C)CC2)c1	71µM*	-2%	?	-35%	nt	-9%[57 µM]
CC1=C(c2ccc(Cl)cc2)S(=O)(=O)NC1=NCCCN1CCN(c2cc(C)ccc2C)CC1	?	7%	-21%	16µM*	nt	25%
Cc1cc(C)cc(NC(=O)C2CCC(CNS(=O)(=O)c3ccc4c(c3)C(C)(C)C(=O)N4C)CC2)c1 (stereo not given)	-37%[59 µM]	-1%	-19%	-21%	nt	33%
O=C(NC1CCCCC1)c1ccc2c(c1)N(Cc1cccc(Cl)c1)C(=O)c1ccccc1S2(=O)=O	-15%[59 µM]	-6%	0%	-16%	nt	27%
COc1ccc(Cl)cc1NC(=O)CCn1nc(C)cc1C	-2%[59 µM]	-4%	71µM*	?	nt	10%
Cn1c(=O)oc2cc(S(=O)(=O)N3CCCC(C(=O)N4CC=C(c5ccccc5)CC4)C3)ccc21 (stereo not given)	50µM*	nt	6%	nt	-1%	nt
Cc1nn(C(C)c2nc(-c3ccccc3)no2)c(C)c1[N+](=O)[O-] (stereo not given)	22%[59 µM]	0%	?	1%	5%	43%
O=S(=O)(c1ccc2c(c1)OCCO2)N1CCN(S(=O)(=O)c2cc(F)c(F)cc2F)CC1	nt	nt	nt	0%	nt	nt
COc1ccc(S(=O)(=O)N2CCN(C(=O)/C=C/c3ccco3)CC2)cc1	25µM*	-11%	-28%	-35%	-3%	1%
COc1ccc(Nc2ccc(Nc3ccc(OC)cc3)nn2)cc1	0%	10%	9%	-27%	-2%	29%
O=C(CSc1n[nH]c(-c2ccncc2)n1)Nc1ccccc1	18%	0%	-4%	-9%	nt	12%
CC1(C)CC(=O)C2=C(C1)Nc1[nH]c(=S)[nH]c(=O)c1C2c1ccccc1 (stereo not given)	11µM*	-18%	-35%	45µM*	-4%	-3%
CCOC(=O)C1=C(C)N=c2s/c(=C\c3ccc(OCC(=O)O)cc3)c(=O)n2C1c1ccc(Cl)cc1 (stereo not given)	nt	?	7.9µM*	20µM*	?	40µM*
COCCNC(=S)N/N=C(\C)c1ccccc1O	22%[59 µM]	25%	10µM*	-10%	18%	27%
CC(C)(C)NCc1cc(Cl)ccc1OCc1cccs1	?	-4%	-12%	-10%	-3%	33%
O=C1/C(=C/c2cccs2)SC(=S)N1N1CCOCC1	?	-6%	?	?	-21%	35µM*
CCn1c(COc2ccc(=O)n(-c3ccccc3)n2)n[nH]c1=S	25µM*	7%	-2%	20µM*	2%	40%
CCc1ccc(S(=O)(=O)Nc2ccncc2)cc1	nt	0%	50%	-19%	47%	27%
OCCNc1nc(Nc2ccc(Cl)cc2)nc(N2CCCC2)n1	nt	3%	nt	-15%	nt	28%
Cc1cccc(OCCCN2CCOCC2)c1	31%[12.7 µM]	-4%	-21%	-5%	0%	34%
SMILES	G9a inh	GLS inhibitor	BAZ2B block	JMJD2A Tudor inh	L3MBTL1 inh	HP1b chromo inh
CCN1CCN(Cc2ccc(NC(=O)c3cc(NC(=O)c4cnn(-c5ccccc5)c4N)cc(OC)c3)cc2C(F)(F)F)CC1	?	-11%	?	?	nt	-17%
COCCNC(=O)CCCn1c(SCC(=O)Nc2ccc(F)cc2)nc2c(sc3ccccc32)c1=O	2%[59 µM]	-1%	-15%	-18%	nt	20%
CC(C)(C)OC(=O)N1CCC(c2c(C(=O)Nc3ccc4c(c3)OCCO4)cnn2-c2ccc(F)cc2F)CC1	?	2%	-1%[57.1 µM]	-24%	nt	-2%
O=[N+]([O-])c1cc(F)cc(F)c1Nc1cc(F)cc(F)c1	nt	3%	nt	45µM*	nt	?
O=C(Cn1cnc([N+](=O)[O-])c1)Nc1ccc(F)c(Cl)c1	50µM*	4%	-13%	-13%	nt	4%
Cc1ccc(-n2c(=O)c3oc4ccccc4c3n(Cc3ccccc3)c2=O)cc1C	-3%[59 µM]	-5%	-5%	1%	nt	29%
CCN1CCc2nc(N)oc2CC1	24µM*	-8%	6%	-8%	-19%	47%
COc1cccc(NC(=O)Cn2nnc(-c3nc(-c4ccccc4)no3)c2N)c1	-43%[59 µM]	-11%	-31%	-24%	nt	1%
C[n+]1ccccc1/C=C/c1ccccc1Cl	?	2%	56µM*	-11%	-3%	4%
COCCCNCCOc1ccccc1-c1ccccc1	7.9µM*	5%	-32%	25µM*	?	-35%
COc1ccc(Cl)cc1NC(=O)CSc1nnc(C2CC2)n1N	79µM*	-2%	10%	-11%	8%	26%
COc1ccc(C2/C(=C(\O)c3ccc4c(c3)OCCO4)C(=O)C(=O)N2CCCn2ccnc2)cc1 (stereo not given)	?	6%	?	-43%	nt	-3%
O=C(CSc1n[nH]c(-c2ccccn2)n1)Nc1ccc(F)cc1	38%	3%	4µM*	5.6µM*	nt	32%
COC(=O)c1cc2sc(Cl)cc2n1CC(=O)Nc1cc(C)cc(C)c1	-10%[59 µM]	8%	2%	-19%	nt	5%
Cc1cccc(N2CC(c3nc4ccccc4n3CCC3CCCCC3)CC2=O)c1 (stereo not given)	?	0%	0%	1%	nt	45%
O=c1sc2ccccc2c(=O)n1Cc1ccccc1F	46%	13µM*	65%	52%	73%	143%
CCOC(=O)C1=C(C)N=c2s/c(=C/c3ccc(OCC(=O)O)cc3)c(=O)n2C1c1ccc(SC)cc1 (stereo not given)	nt	nt	35µM*	nt	?	nt
CCSc1nc2c([nH]c3ccccc32)c(=O)n1-c1ccc(OC)cc1	7%[59 µM]	-13%	-2%	-4%	nt	26%[57 µM]
O=C(Nc1cc([N+](=O)[O-])ccc1O)NC1CCS(=O)(=O)C1 (stereo not given)	16µM*	21%	10%	-2%	32%	19%
COC(C(=O)Nc1ccc(Cl)cc1C)c1ccccc1 (stereo not given)	8.9µM*	7%	-9%	-15%[57.1 µM]	4%	29%
